# A selection: hits, their analogues and other compounds. The true share with any hit is near 6.9%.
# Mdm2-MdmX inh: human Mdm2/MdmX binding inhibition. SaOS-2 split-luciferase Mdm2/MdmX complementation, luminescence. inhibition, % at 8 µM. 330,000 tested, 3% active;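 active means inhibition of at least 50% at 8 µM in the primary screen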
# Target sequence (O15151 whole entry, looked up): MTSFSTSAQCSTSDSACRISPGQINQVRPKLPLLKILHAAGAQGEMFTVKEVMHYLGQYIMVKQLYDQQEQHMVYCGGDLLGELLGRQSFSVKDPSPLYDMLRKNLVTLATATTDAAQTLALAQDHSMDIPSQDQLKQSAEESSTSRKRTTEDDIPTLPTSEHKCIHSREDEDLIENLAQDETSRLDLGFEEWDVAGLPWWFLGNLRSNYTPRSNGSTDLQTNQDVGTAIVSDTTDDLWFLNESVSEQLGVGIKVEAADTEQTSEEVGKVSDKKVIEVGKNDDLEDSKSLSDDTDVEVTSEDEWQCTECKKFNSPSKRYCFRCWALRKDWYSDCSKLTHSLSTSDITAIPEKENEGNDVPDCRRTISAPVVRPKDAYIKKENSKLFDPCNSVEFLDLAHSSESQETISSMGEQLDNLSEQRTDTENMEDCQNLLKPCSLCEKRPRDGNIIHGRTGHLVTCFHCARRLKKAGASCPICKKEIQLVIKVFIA
# Target sequence (Q00987 whole entry, looked up): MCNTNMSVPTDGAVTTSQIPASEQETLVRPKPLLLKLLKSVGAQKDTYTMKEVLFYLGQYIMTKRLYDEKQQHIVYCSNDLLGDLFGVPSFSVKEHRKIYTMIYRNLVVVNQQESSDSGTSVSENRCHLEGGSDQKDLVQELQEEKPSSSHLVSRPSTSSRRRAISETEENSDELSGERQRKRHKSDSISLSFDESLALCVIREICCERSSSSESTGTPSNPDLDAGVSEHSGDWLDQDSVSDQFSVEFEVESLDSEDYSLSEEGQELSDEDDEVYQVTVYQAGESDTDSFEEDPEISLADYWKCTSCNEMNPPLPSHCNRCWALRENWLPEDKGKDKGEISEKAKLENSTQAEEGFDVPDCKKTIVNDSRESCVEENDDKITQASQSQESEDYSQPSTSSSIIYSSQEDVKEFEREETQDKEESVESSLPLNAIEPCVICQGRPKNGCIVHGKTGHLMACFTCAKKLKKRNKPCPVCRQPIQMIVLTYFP
# NR3A LBD binder: NR3A (human) ligand-binding domain modulation | NR3A LBD differential scanning fluorimetry, Tm shift; 0% = protein alone, 100% = glycine-bound protein | AID 1259313 | Tm shift relative to glycine control, % at 25 µM | 340,000 tested, 2.5% active;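 active means melting temperature shift of at least 10% of the positive control shift, at one fixed dose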
# CSC inhib: blocks cancer stem cells | cancer stem cell-like cells viability, luminescence | inhibition, % at 7.5 µM | 300,000 tested, 1.1% active | AID 2717; in the data active means inhibition above about 75%; tested in HMLE shEcad cells
# MPTP inh: blocks calcium-induced mitochondrial swelling; isolated mouse mitochondria, Ca2+ swelling absorbance, 30 min; inhibition, % at 10 µM; 360,000 tested, 1.4% active; AID 602449;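 active means inhibition of 50% or more, scaled per plate between neutral and stimulator controls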
# SKKanGAS inh: SKKanGAS growth inhibition. 300,000 tested, 1.3% active. AID 1662. S. pyogenes SKKanGAS, kanamycin growth, BacTiter-Glo, 6 h. inhibition, % at 7.5 µM;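 active means mean replicate score, as percent of positive control median, at least 50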;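 further: strain carries kanamycin resistance gene driven by streptokinase promoter and grows in 40 µg/ml kanamycin; loss of luminescence reflects streptokinase promoter inhibition or plain growth inhibition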
# Beta apoptosis: beta cell apoptosis inhibition. INS-1E cytokine-induced death, ATP luminescence, 48 h; percent of positive-control rescue, neutral wells zero. protection from apoptosis, % (no concentration beside the values). 300,000 tested, 0.8% active. AID 435005;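 active means Every replicate reaches about 75%, or at least half do and their mean reaches it too, limit read from the data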;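 further: higher means more ATP so stronger rescue from cytokine killing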
# Mdm2-MdmX conf: confirmation of human Mdm2/MdmX interaction inhibitors. shares compounds with Mdm2-MdmX inh. Mdm2-MdmX binding, luminescent assay. inhibition, % at 8 µM. 10,000 tested, 55% active. AID 489028; in the data active means inhibition above about 40%
# FLuc counter: full-length luciferase inhibition in Mdm2/MdmX counter-screen; shares compounds with Mdm2-MdmX inh; SaOS-2 full-length luciferase counterscreen, luminescence; inhibition, % at 8 µM; 6,200 tested, 77% active; AID 504607;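 active means mean inhibition at 8 µM reaching about 37%, which flags the compound as non-specific, limit read from the data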;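 further: p53-null SaOS-2 cells with luciferase driven by a doxycycline-inducible promoter; compound on cells about two nights before reading with doxycycline added after day one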
# A number is an active result; . = inactive; / = no result given.
SMILES,Mdm2-MdmX inh,NR3A LBD binder,CSC inhib,MPTP inh,SKKanGAS inh,Beta apoptosis,Mdm2-MdmX conf,FLuc counter
CCC(c1nnnn1-c1ccc2c(c1)OCCO2)N1CCN(c2ccc(F)cc2)CC1 (stereo not given),/,/,/,.,/,/,/,/
Cc1ccc(S(=O)(=O)N/N=C\c2cn(CC(N)=O)c3ccccc23)cc1C,52.3,.,.,.,.,.,.,/
CC(C)NC(=O)c1ccc(CN2CCC(Cc3ccccc3)CC2)cc1,.,.,.,.,.,.,/,/
CCOc1ccc(OCCC(=O)OCC(=O)NNC(=O)c2ccccc2)cc1,.,/,.,.,.,.,/,/
CN(C)C(=O)CCSc1nnc(-c2ccco2)o1,.,.,.,.,.,.,/,/
COc1cc([C@H]2c3[nH]c4ccccc4c3C[C@H]3C(=O)N4[C@@H](c5cc(OC)c(OC)c(OC)c5)c5[nH]c6ccccc6c5C[C@H]4C(=O)N23)cc(OC)c1OC,79,.,.,.,.,.,.,/
Cc1ccc(S(=O)(=O)N2C(=O)CCC2C(=O)N2CCCCC2)cc1 (stereo not given),.,.,.,.,.,.,/,/
Cc1ccc(C)c(NC(=S)N=Nc2c(O)n(C)c3ccc(S(=O)(=O)N4CCOCC4)cc23)c1,67,.,.,.,.,.,45,59
CCCCCCN(C(=O)CCl)c1ccccc1,97.9,.,.,.,.,.,91.5,.
COc1ccc(N2C[C@H](C)[C@@H](CC(=O)Nc3ccc(Br)cc3)C2=O)cc1,/,/,/,.,/,/,/,/
COc1ccc(CNc2oc(COc3ccc(Cl)cc3)nc2C#N)cc1,.,.,/,.,.,.,/,/
Cc1ccc(C)c(S(=O)(=O)N2CCCC2CNC(=O)C(=O)NCc2ccccc2C)c1 (stereo not given),.,.,.,.,.,.,/,/
CCC[C@H]1NC(=O)[C@H](C)N(C)C(=O)C(C)(C)C(=O)C(C)NC(=O)[C@H](Cc2ccc(OC)cc2)N(C)C(=O)[C@H](C(C)C)N(C)C(=O)CNC(=O)[C@H](CC(C)C)N(C)C(=O)CNC(=O)[C@H]([C@@H](C)CC)OC(=O)[C@H]1C (stereo not given in full),93.7,.,/,/,/,/,91.0,.
COCCNC(=S)N(CCc1c(C)[nH]c2ccc(C)cc12)Cc1ccco1,.,.,.,.,.,.,/,/
O=C(COC(=O)C1CC(O)CN1S(=O)(=O)c1ccc(Cl)cc1)c1ccccc1Cl (stereo not given),.,.,.,.,.,.,/,/
Cc1ccc(-c2nn(-c3ccccc3)cc2CO)cc1,.,.,.,.,.,.,/,/
COc1cc(C(=O)Nc2ccc(Oc3ncnc4sc(-c5ccccc5)cc34)cc2)cc(OC)c1OC,52.6,.,/,.,.,.,.,/
Cc1ccc2c(c1)Oc1ccc(NC(=O)CCl)cc1C(=O)N2,92,.,.,.,.,.,87,54
O=C(NCc1ccc2c(c1)OCO2)c1ccccc1Cl,.,.,.,.,.,.,/,/
O=C(Nc1ccncc1)c1c(F)c(F)c(F)c(F)c1F,.,.,.,.,.,.,/,/
COc1ccc(NC2=NCC(=O)N2Cc2cccs2)cc1,55.5,.,.,.,.,.,.,/
CCOC(=O)NC(=S)Nc1c(C)n(C)n(-c2ccccc2)c1=O,.,.,.,.,.,.,/,/
Brc1ccc(-c2ccc(/C=N/Nc3nc(N4CCOCC4)nc(N4CCOCC4)n3)o2)cc1,69,.,.,.,.,.,.,/
COc1cc(/C=C(\C#N)c2ccccn2)ccc1OCC(=O)Nc1cccc(C(F)(F)F)c1,61.4,.,.,.,.,.,51.6,57.4
CCCCCCSc1ccc([C@@H]2[C@@H]3C(=O)N(CC)C(=O)[C@@H]3[C@]3(C(=O)OC)CCCCN23)cc1,52,.,.,.,/,.,.,/
SMILES,Mdm2-MdmX inh,NR3A LBD binder,CSC inhib,MPTP inh,SKKanGAS inh,Beta apoptosis,Mdm2-MdmX conf,FLuc counter
Cc1ccc(Cn2c(O)c(N=NC(=S)Nc3ccccc3F)c3cc(S(=O)(=O)N4CCOCC4)ccc32)cc1,/,.,/,.,.,/,/,/
Cc1ccc(C(=O)c2cc([N+](=O)[O-])ccc2N2CCCCC2)cc1,53,.,.,.,.,.,65,96
Cn1c(=O)c2[nH]c(N3CCN(c4ccccc4)CC3)nc2n(C)c1=O,67,.,.,.,.,.,.,67
CC(NC(=O)c1ccc(CS(C)(=O)=O)cc1)c1cccc2ccccc12 (stereo not given),.,.,/,.,.,.,/,/
CC(C)n1c(O)c(/C=C2\C=NN=C2c2ccccc2)sc1=S,61,11,.,.,.,.,43,48
Cc1ccc(N=Nc2c(N)nn3c(N)c(C#N)c(C)nc23)cc1,61,26,.,.,.,.,59,48
Cc1cc(NC(=O)C2CCCCC2C(=O)O)ccc1NC(=O)c1ccccc1 (stereo not given),.,.,.,.,.,.,/,/
COC(=O)c1nn(-c2ccccc2)c(Cl)c1/C=N/OCc1ccc(Cl)cc1Cl,58,12,.,.,.,.,.,/
CCCCNc1nc2c(-c3ccccc3)nnn2c2ccccc12,.,.,.,.,.,.,/,/
O=C1CCc2cc(S(=O)(=O)Nc3ccc(F)cc3)cc3c2N1CC3,.,.,.,.,.,.,/,/
COc1ccc(-c2cc(C#N)nc(Cl)n2)cc1,68.2,.,.,.,.,.,.,38.2
CC(C)c1onc(C(=O)N(C)C2CCCCC2)c1[N+](=O)[O-],.,.,.,.,.,.,/,/
Cc1ccc(-c2cc3onc(-c4ccccc4)c3c(=O)n2C)cc1,73,.,.,.,/,.,74,103
Cc1ccc(S(=O)(=O)N2c3cc(C)ccc3OCC2C(C)(C)C)cc1 (stereo not given),63,.,.,.,.,.,72,48
COc1cccc(-c2ccc(C#N)c(SCC(=O)NCCc3cccc(Cl)c3)n2)c1,55,.,.,.,.,.,.,/
COc1ccccc1Nc1nc(NCCO)nc(N)c1[N+](=O)[O-],62,.,.,.,.,.,.,/
CCCn1c(=O)cc(N)n(-c2ccc(OC(F)(F)F)cc2)c1=O,.,.,.,.,.,.,/,/
O=C(O)c1ccc(N=NNc2cccc([N+](=O)[O-])c2)cc1,.,.,.,.,.,.,/,/
O=C1CN(C(=O)COc2c(F)c(F)cc(F)c2F)c2ccccc2N1,.,.,/,.,.,.,/,/

# Screening data from PubChem BioAssay.
